Results as given in PubChem BioAssay (NCATS).
Records with an inconclusive call do not appear. A call without a number means that no potency is given here. Calls of active or inactive are those of the source. Calls come from the whole dose curve; as a rule, active = well fitted curve in the direction sought with a large enough effect; inconclusive = small, poorly fitted or top-dose-only effect, or another doubt; inactive = no such curve, though single readings can be large; an effect the other way counts as inactive or inconclusive. Peptide text beside a SMILES is read from it. * marks the point of attachment. Hexanoyl = CCCCCC(=O)*

Assay: qHTS for ATAD5 Agonist screened against the NCATS CANVASS Library (AID 1347367);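 note: luciferase reporter driven by ATAD5 which rises upon DNA damage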
Settings: HEK293T ATAD5-luciferase reporter, luminescence, 16 h; series mostly up to 46.1 µM
Procedure, shortened: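 Luciferase reporter under ATAD5 control, stably integrated in HEK293T cells (2000/well). Compounds (11 points) incubated 16 h at 37C; viability read first by CellTiter-Fluor, then luminescence reporting ATAD5 activation. MMS positive control.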

| Compound | Potency |
| --- | --- |
| CCCCCC(=O)N[C@@H](CC(C)C)C(=O)N[C@H](C=O)CCC(=O)O (Hexanoyl-Leu-Glu-aldehyde) | inactive |
| COc1ccc([C@@H]2c3cc4c(cc3C(=O)C(C)C2C)OCO4)cc1OC (some centres undefined) | inactive |
| CC1(C)CC[C@]2(CO)CC[C@]3(C)C(=CCC4[C@@]5(C)CC[C@H](O)C(C)(C)C5CC[C@]43C)C2C1 (some centres undefined) | inactive |

Assay: G06 Cancer Cell Toxicity qHTS against the NCATS CANVASS Library (AID 1347368); note: nearly all actives have a fitted effect of over 60% in size; note: potency is the fitted concentration of half-maximal effect
Settings: G06 dog glioma cells, viability ATP luminescence, 72 h; series mostly up to 46.1 µM
Procedure, shortened: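 Quantitative HTS in G06 cells (dog glioma): 72 hr treatment, 11 concentrations, then ATP-based luminescent viability readout; bortezomib 0.1 nM–4.6 uM final as reference.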

| Compound | Potency |
| --- | --- |
| CC(=O)N[C@H](C)c1nc(/C=C/C=C/C(=O)CC2CC(=O)CC[C@]2(C)O)cs1 (some centres undefined) | inactive |
| CN1C(=O)C(=O)N2C(=C[C@]3(c4c[nH]c5ccccc45)c4ccccc4N[C@H]23)C1=O | inactive |
| CN1CC[C@]23c4ccccc4N[C@H]1[C@]21CCN(C)[C@H]3Nc2ccccc21 | inactive |
| C/C=C1/C2=CCCN3C(=O)O[C@H]([C@H]1O)[C@H]23 | inactive |
| COc1c(O)cc(O)c2c(=O)cc(-c3ccccc3)oc12 | inactive |
| COC1C(C)OC(OCC23C[C@@H]4[C@H](C)CC[C@H]4C4(C=O)CC2C=C(C(C)C)C34C(=O)O)[C@@H](O)[C@H]1O (some centres undefined) | inactive |
| COc1ccc(-c2oc3cc(OC)cc(OC)c3c(=O)c2O)cc1 | 9.35 µM (active) |
| Cc1cc(O)cc2c1C(=O)c1c(O)cc(O)cc1C2=O | inactive |
| C=C(Cl)[C@](Cl)(CBr)CC[C@@H](Br)C(C)(C)Cl | inactive |
| C=C(C)C(=O)O[C@H]1C[C@@]2(C)OC(=CC2=O)/C(C)=C\[C@H]2OC(=O)C(=C)[C@H]12 | 2.09 µM (active) |
| C=C[C@]1(C)CC[C@@H]([C@H](C)C(=O)CC=C(C)C)O1 | inactive |
